Tgondii IFNg: blocks Toxoplasma gondii growth in the presence of IFN-gamma; AID 1259416; actives 3.8% (n = 69,000); activity change, negative = inhibition, % (concentration not given with the values); Toxoplasma gondii growth in IFN-gamma-treated host cells; active compounds read low; in the data active means activity change below about -70%, passing the limit was not always enough;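 further: host cells are HeLa cells infected with Toxoplasma gondii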
* marks the source's active call; other numbers are inactive results; ! = a repeat was not active. The sample as a whole holds a higher share of hits than the screen did.

SMILES	Tgondii IFNg
O=C(NC1CCCCNC1=O)c1cn(S(=O)(=O)c2ccccc2)c2ccccc12 (centres undefined)	-40.5
O=C(NCc1cccc(F)c1)Nc1ccc(-c2nc(-c3ccccc3)co2)cc1	20.8
COCCCNC(=O)Cn1ncc2c(N3CCC(C)CC3)ncnc21	61.3
C[C@@H]1CCCCO[C@@H](CN(C)C(=O)c2ccncc2)[C@@H](C)CN([C@H](C)CO)C(=O)c2cc(NS(=O)(=O)c3cccs3)ccc2O1	11.8
Cc1noc(C)c1CN(C)C(=O)c1c(O)cccc1O	2.0
Cc1noc(C)c1NC(=O)Nc1ccc2c(c1)C(=O)N([C@@H](C)CO)C[C@@H](C)[C@@H](CN(C)S(=O)(=O)c1cccs1)OCCCC[C@@H](C)O2	3.0
Cc1ccc(-c2coc(-c3ccc(NC(=O)c4ccc(Br)o4)cc3)n2)cc1	17.4
Cc1cccc(NC(=O)Cn2c(=O)cc(C(=O)N3CCc4ccccc4C3)c3ccccc32)c1	2.2
COc1cccc(-c2ccc(O)cc2)n1	27.8
CNC(=O)[C@@H]1CCO[C@H]2CCN(Cc3scnc3C)C[C@H]21	-11.0
CCOc1ccccc1C1c2[nH]c3ccccc3c2CCN1C(=O)CCc1cnn(C)c1 (centres undefined)	-28.2
Cc1ccccc1S(=O)(=O)N1C[C@@H]2N[C@H](C1)C2c1ccc(-c2cccc(C#N)c2)cc1 (some centres undefined)	-70.9*!
Cc1ccccc1-c1nc(CN(C)S(=O)(=O)c2ccc(Cl)cc2)c(C)o1	15.9
COc1ccc(-c2cn(CC[C@@H]3CC[C@@H](NC(=O)c4cnccn4)[C@H](CO)O3)nn2)cc1	-13.8
N#Cc1c(Cl)cccc1Oc1ccc(-c2ccn[nH]2)cc1	-2.4
O=C(CC(=O)Nn1cnnc1)Nn1cnnc1	6.3
COc1ccc(-c2nc(N3CCC4(CC3)OCCO4)c3ccccc3n2)cc1	-71.3
COc1cc(OC)cc(C(=O)N2CCC3(CC2)Nc2cc(F)ccc2-n2cccc23)c1	49.2
Cc1cc(NC(=O)c2nc(-c3cccc(F)c3)n3c2CCCCC3)no1	236.3
Clc1ccc(Nc2nc(Nc3ccc(Cl)cc3)nc(Oc3ccccc3)n2)cc1	-100.2*
CN(Cc1ccco1)[C@H]1CN(C(=O)c2ccccn2)C2CCCOC21 (some centres undefined)	3.7
Oc1c(I)cc(I)c2cccnc12	-76.1*!
NNC(=S)Nc1cc(C(F)(F)F)ccc1Cl	27.8
CCOC(=O)N1CCC(NC(CC(C)C)c2cccnc2)CC1 (centres undefined)	3.4
COc1cc(C)c(-c2c(-c3ccccc3)ncn2CC2COCCO2)cc1C (centres undefined)	-20.8
SMILES	Tgondii IFNg
CC(=O)[C@@]1(O)CC[C@H]2[C@@H]3C[C@H](C)C4=CC(=O)CC[C@]4(C)[C@H]3CC[C@@]21C	4.8
CCN1C(=O)CCc2cc(NS(=O)(=O)c3ccc(C)c(Cl)c3)ccc21	-83.2*
COCCN1C(=O)CCc2cc(NC(=O)c3ccc(Cl)s3)ccc21	-78.1*
CCN(CC)Cc1ccc2cc(COC(=O)Nc3ccc(C(=O)NO)cc3)ccc2c1	-83.0*
O=c1cc(N2CCNCC2)oc2c(-c3ccccc3)cccc12	-84.8*!
Cc1cccc(CC(=O)N2CCC(c3[nH]ncc3C(=O)N3CCc4ccccc4C3)CC2)c1	-8.6
O=C(c1ccco1)N1CCc2ncnc(NC3CC3)c2CC1	-86.0*
COc1ccccc1-c1ccc2c(c1)[C@H]1[C@H](CCN1Cc1ccccc1F)[C@@H](CO)N2	-56.2
Cc1cccc(S(=O)(=O)N2CC(C(=O)Nc3cccc(F)c3)C3(CCOCC3)C2)c1 (centres undefined)	53.5
CN(C)C(=O)CN1CCN(C)C(=O)C12CCN(c1ncc(F)cn1)C2 (centres undefined)	-2.4
COc1ccc(-c2ccc([C@H]3[C@H](C#N)N(C(=O)NC(C)C)[C@H]3CO)cc2)cc1	-54.8
c1ccc(OCC2CC3(CCN(Cc4ccco4)CC3)CO2)nc1 (centres undefined)	-18.3
Cc1ccc(Nc2nc(-c3nnc(-c4ccc(F)cc4)o3)nc3ccccc23)cc1	2.8
CCOc1cc(C(=O)NCCc2csc(-c3cccc(F)c3)n2)cc(OCC)c1OCC	38.7
Cc1ccsc1CN(C)c1nc(-c2cccnc2)nc2c1cnn2C	-73.7*
Cc1cc(-n2nc(C)cc2C)nc(N2CCCN(C(=O)c3cccs3)CC2)n1	-56.1
CN(CCN1CCCCC1)C(=O)C1Cc2cc(Cl)ccc2O1 (centres undefined)	-20.8
CN(C)CC(=O)N1CCc2onc(Cn3ccnc3)c2C1	47.6
Cc1ccc(NC(=O)N2CCN(Cc3nc(-c4cccc(Cl)c4)oc3C)CC2)cc1F	-5.3
CCOc1ccccc1-c1nc(CSc2nc3c(=O)[nH]cnc3n2C)c(C)o1	7.7
COc1ccc(-c2nc(C)ncc2C)cc1Cl	1.4
CCN1CCC2(CC1)OC(=O)C(C)=C2C(=O)NCc1ccc2c(c1)OCO2	27.9
CC(C)=CCC/C(C)=C/COc1ccc2ccc(=O)oc2c1	18.6
CSc1ccc(C2c3[nH]c4ccccc4c3CCN2C(=O)c2ccccc2Cl)cc1 (centres undefined)	89.4
Cc1c(NC(=O)Cc2ccccc2)c(=O)n(-c2ccccc2)n1C	5.7
SMILES	Tgondii IFNg
Cc1ccc(C(=O)Nc2ccc(Oc3cc4cnn(C)c4cc3-c3cn[nH]c3)c(F)c2)c(=O)n1-c1ccc(F)cc1	-73.6*
Nc1ncnc2nc[nH]c12	6.3
CC(C)CNC(=O)c1cn(C2CCN(C(=O)c3ccccn3)CC2)nn1	3.1
CCOCc1nnn2c1CN(C1CCOCC1)CCC2	0.7
COc1ccc(OC)c(CNC(=O)CCN2CCCCO2)c1	4.3
O=C(Cc1ccc(F)cc1)N1CCC2(CC1)COCCN(c1ncccn1)C2	-14.6
COc1cccc2c1C(=O)c1c(O)c3c(c(O)c1C2=O)C[C@@](O)(C(C)=O)C[C@@H]3OC1CC(N)C(O)C(C)O1 (some centres undefined)	-75.4*
C[C@]12CC[C@@H]3c4ccc(O)cc4CC[C@H]3[C@@H]1C[C@@H](O)[C@@H]2O	16.6
Cc1cc(-n2cnnc2)ncc1-c1ccc(C(C)N2CCCC2)cc1 (centres undefined)	-5.2
Cc1noc(C)c1CN(C)C(=O)c1cccc(NCc2cccnc2)c1C	-8.6
Cc1ccc2[nH]cc(CCNC(=O)c3cc(-c4ccccn4)nc4ccccc34)c2c1	60.7
COc1cccc(CN2C[C@@H]3C[C@H](C(=O)Nc4ccccc4)[C@@H](C2)O3)c1	-21.4
CCOC(=O)CCc1csc(N)n1	30.7
COc1cc2c(cc1OC)C(Nc1ccc(Br)cc1)=NC1(CCCC1)C2	-85.1*
C=CCn1c(=O)c(-c2nc(-c3cccc(F)c3)no2)c(O)c2ccccc21	13.4
Cc1nc(C)c(C(=O)c2ccccc2)cc1C(=O)c1ccccc1	-9.7
CCOc1ccc(C(=O)NCCc2sc(-c3ccc(Cl)cc3)nc2C)cc1OCC	31.3
COc1ccc(F)c(-c2cnc(-n3cnnc3)cc2C)c1	-81.0*
O=C(Cn1ncc2c(N3CCN(c4ccccn4)CC3)ncnc21)Nc1ccccc1C(F)(F)F	30.2
Cc1ccc(C)c(NCc2n[nH]c(=S)n2-c2ccccc2)c1	5.0
Cc1ccc(C)c(-n2c(C)cn3c4c(=O)n(CCN5CCOCC5)c(=O)n(C)c4nc23)c1	-76.5*
O=C(c1cc2cccnc2n(Cc2ccc(F)cc2)c1=O)N(Cc1ccccc1)c1ccccc1	-28.7
Fc1cccc(CNc2c3c(nc4cc(-c5cccc(Cl)c5)nn24)CCC3)c1	-90.3*
Cc1ccc(CN2CCOC3(CCN(CC4CCOC4)CC3)C2)cc1 (centres undefined)	-17.6
COc1ccc(CCC(=O)NCCc2sc(-c3ccc(Cl)cc3)nc2C)cc1	23.9

Assay outcomes deposited in PubChem BioAssay by Broad Institute.
